In the library only some 4.1% were active in any assay of this set; here they are far more common.
Gli-Sufu antag – antagonists of Gli-Sufu signaling. Sufu-KO-LIGHT fibroblasts, Gli luciferase reporter luminescence. inhibition, % at 5 µM. hit rate 0.74% among 340,000. AID 588413;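 active = inhibition above about 55%, limit read from the data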;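 also: 0% = DMSO-treated cells and 100% = wells with medium but no cells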
697 NFkB inh – inhibitors of the PMA/ionomycin-induced NF-kB reporter in 697 B cells | 697 B-cell NF-kB luciferase reporter, 16 h | inhibition, % at 4 µM | hit rate 0.33% among 330,000 | AID 435022; in the data active = inhibition above about 35%
Mdm2 MdmX PPI – disrupts the human Mdm2-MdmX interaction. inhibition, % at 8 µM. SaOS-2 split-luciferase Mdm2/MdmX complementation, luminescence. hit rate 3% among 330,000;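 active = inhibition of at least 50% at 8 µM in the primary screen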
Target sequence (O15151 whole entry, looked up): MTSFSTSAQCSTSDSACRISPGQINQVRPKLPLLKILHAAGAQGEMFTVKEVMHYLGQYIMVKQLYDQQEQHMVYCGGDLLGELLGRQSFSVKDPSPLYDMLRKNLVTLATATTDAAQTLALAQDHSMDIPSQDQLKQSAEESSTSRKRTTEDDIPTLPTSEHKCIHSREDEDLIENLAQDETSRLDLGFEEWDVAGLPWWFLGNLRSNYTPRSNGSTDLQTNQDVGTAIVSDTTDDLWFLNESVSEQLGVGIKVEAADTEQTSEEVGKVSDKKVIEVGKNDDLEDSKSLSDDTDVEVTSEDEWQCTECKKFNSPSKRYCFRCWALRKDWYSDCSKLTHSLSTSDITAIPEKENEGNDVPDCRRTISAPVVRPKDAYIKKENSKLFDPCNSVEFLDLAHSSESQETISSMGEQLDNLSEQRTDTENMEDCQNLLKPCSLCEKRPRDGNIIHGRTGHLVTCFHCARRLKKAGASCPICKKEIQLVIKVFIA
Target sequence (Q00987 whole entry, looked up): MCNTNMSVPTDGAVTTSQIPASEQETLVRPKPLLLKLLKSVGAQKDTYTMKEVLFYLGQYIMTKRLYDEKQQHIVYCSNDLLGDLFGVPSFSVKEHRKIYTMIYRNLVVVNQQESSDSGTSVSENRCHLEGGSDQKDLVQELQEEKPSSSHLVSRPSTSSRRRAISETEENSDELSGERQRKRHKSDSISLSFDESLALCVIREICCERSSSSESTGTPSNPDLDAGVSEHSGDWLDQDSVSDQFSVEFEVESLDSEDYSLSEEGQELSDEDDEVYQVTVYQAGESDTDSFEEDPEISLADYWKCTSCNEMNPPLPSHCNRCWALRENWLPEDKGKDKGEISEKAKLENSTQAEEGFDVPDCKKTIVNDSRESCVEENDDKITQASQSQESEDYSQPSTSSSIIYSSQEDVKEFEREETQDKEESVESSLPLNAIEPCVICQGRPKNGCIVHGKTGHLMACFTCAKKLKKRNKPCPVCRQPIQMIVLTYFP
aSyn UTR inh – 5' untranslated region of α-synuclein, MLPCN primary screen | alpha-synuclein 5'UTR reporter, inhibitor activity | hit rate 0.82% among 300,000 | inhibition, % (tested at 7.5 µM) | AID 1813; in the data active = inhibition above about 60%;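 also: H4 neuroglioblastoma cells stably carrying SNCA 5'UTR luciferase fusion; 0% = DMSO wells and 100% = positive control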
Jurkat NFkB inh – lowers PMA/ionomycin-induced NF-kB signal in Jurkat cells; PMA/ionomycin-induced NF-kB luciferase reporter, luminescence; inhibition, % at 4 µM; hit rate 0.53% among 330,000; in the data active = inhibition above about 50%
KLF5 inhibitor – suppresses KLF5 promoter-driven expression. inhibition, % at 5 µM. DLD-1 KLF5 promoter-luciferase reporter, luminescence. hit rate 0.23% among 290,000. AID 1700;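 active = inhibition above a per-plate limit of that plate's mean compound inhibition plus 3 SD, cut at about 60% in these data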;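 also: 0% = DMSO wells and 100% = LY294002 at 200 µM; higher means less KLF5 promoter-driven luciferase light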
Mdm2 MdmX conf – confirmation of human Mdm2/MdmX interaction inhibitors | shares compounds with Mdm2 MdmX PPI | Mdm2-MdmX binding, luminescent assay | inhibition, % at 8 µM | hit rate 55% among 10,000; in the data active = inhibition above about 40%
Full FLuc ctr – inhibits full-length luciferase, flagging false Mdm2/MdmX hits; hit rate 77% among 6,200; AID 504607; SaOS-2 full-length luciferase counterscreen, luminescence; shares compounds with Mdm2 MdmX PPI; inhibition, % at 8 µM;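 active = mean inhibition at 8 µM reaching about 37%, which flags the compound as non-specific, limit read from the data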;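 also: p53-null SaOS-2 cells with luciferase driven by a doxycycline-inducible promoter; compound on cells about two nights before reading with doxycycline added after day one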
* = called active by the depositor; . = no result given.

SMILES | Gli-Sufu antag | 697 NFkB inh | Mdm2 MdmX PPI | aSyn UTR inh | Jurkat NFkB inh | KLF5 inhibitor | Mdm2 MdmX conf | Full FLuc ctr
CC(C)(C)c1nc2ccccc2c2nnc(SCC(=O)Nc3nccs3)n12 | -0.7 | -56.7 | 67.8* | 33.2 | 37.4 | -12.6 | 59.5* | 50.2*
Cc1sc2ncnc(SCC(=O)c3ccc4c(c3)OCCO4)c2c1-c1ccccc1 | 37.0 | -8.0 | 0.1 | -4.0 | 16.2 | -1.4 | . | .
CCOC(=O)C1CCN(c2ncnc3c2cnn3-c2ccccc2)CC1 | -2.6 | 27.4 | 0.1 | 9.9 | 6.0 | -4.5 | . | .
O=C(COC(=O)/C=C/c1ccco1)NCCN1C(=O)CSC1=O | -18.3 | . | . | . | . | . | . | .
COc1ccc(-c2cnc(N)nc2-c2ccc(OC)cc2O)cc1 | -14.8 | -4.6 | 58.0* | 2.7 | 3.0 | -6.5 | 17.8 | .
CC1CCC(NC(=O)c2cccc(S(=O)(=O)N3CCN(C)CC3)c2)CC1 (stereo not given) | -19.1 | -4.4 | 15.5 | -56.1 | -16.0 | . | . | .
Nc1ccc(CN2CCOCC2)cc1 | 2.6 | 5.5 | 23.2 | 3.8 | 8.8 | -43.7 | . | .
COc1cc(/C=C2\SC(N)=NC2=O)ccc1O | -26.1 | -7.7 | 59.9* | 7.4 | 6.3 | -30.4 | 52.3* | 57.1*
Cc1oc(-c2ccccc2F)nc1CS(=O)(=O)CC(=O)NCCCN1CCN(C)CC1 | -1.8 | -36.1 | -19.2 | 1.0 | 5.6 | 8.2 | . | .
Cc1ccc(NC(=O)c2cnccn2)nc1 | -53.6 | -62.8 | 53.4* | -77.6 | -59.5 | -127.8 | -5.3 | .
O=C(C1=C[C@@H](c2ccc(Br)cc2)C[C@@H](OCCCCO)O1)N1CCN(Cc2ccccc2)CC1 | 20.6 | 3.8 | 55.5* | 42.8 | -4.9 | 6.6 | 49.8* | 65.7*
O=C(NC(=S)Nc1ccc2oc(=O)ccc2c1)c1cccc(Cl)c1 | 6.7 | 9.0 | 15.1 | -18.8 | 7.1 | -46.5 | . | .
O=C(Oc1c(-c2ccccc2)c(=O)n2c3c(cccc13)CC2)c1cccc([N+](=O)[O-])c1 | -4.4 | 24.7 | 69.8* | 77.3* | 8.0 | -3.1 | 74.8* | 39.4*
COc1ccccc1NC(=S)N=Nc1c(O)[nH]c2ccc(Br)cc12 | 7.3 | 2.4 | 70.4* | 8.0 | 41.2 | -8.6 | 74.7* | 56.6*
Cn1c(=O)[nH]c2ccc([N+](=O)[O-])nc21 | -0.3 | -16.2 | -7.8 | 12.6 | 13.3 | -27.4 | . | .
CCc1ccc(/C=N/NC(=O)c2cc(-c3cccc([N+](=O)[O-])c3)n[nH]2)cc1 | -6.7 | -8.9 | 62.3* | 7.2 | 22.9 | -6.5 | 61.6* | 70.5*
Oc1ccc(/C=N/Nc2nccnc2Cl)c(O)c1 | 44.9 | -37.4 | 57.1* | 87.7* | 47.8 | -13.1 | 73.0* | 38.9*
CCN(CCCNC(=O)COc1cc(=O)n(CC)c2ccccc12)c1ccccc1 | 17.4 | 5.1 | 60.7* | 4.8 | 2.1 | -19.8 | 27.9 | .
COc1cc(/C=C2\COC/C(=C\c3ccc(O)c(OC)c3)C2=O)ccc1O | 1.3 | -60.6 | 100.3* | 102.5* | 3.6 | -23.2 | 100.1* | 53.0*
Cc1cccc(Nc2nc(N3CCOCC3)nc(N3CCOCC3)n2)c1 | 21.6 | 31.1 | 51.3* | -5.6 | -24.8 | -34.9 | 35.8 | .
Cc1cccc(S(=O)(=O)NCCC(=O)OCC(=O)Nc2ccc(C#N)cc2)c1 | -5.2 | 10.8 | 11.5 | 3.8 | -5.2 | -6.8 | . | .
Cc1[nH]n(C2=NCCS2)c(=O)c1N=Nc1cccc(C(F)(F)F)c1 | 25.6 | 15.3 | 55.9* | 66.6* | 3.4 | -26.6 | 55.5* | 36.2*
CC1CCc2sc(C(=O)N/N=C/c3ccc(O)cc3)cc2C1 (stereo not given) | -49.1 | -67.1 | -7.4 | -30.7 | -16.3 | -70.3 | . | .
CCc1noc(C)c1C(=O)NNC(=O)c1ccc(N(CC)CC)cc1 | -1.5 | 4.9 | 16.4 | . | -2.4 | . | . | .
COc1ccc(-c2cc(C)no2)cc1S(=O)(=O)N(C)c1ccc(C)c(C)c1 | 11.9 | -32.0 | 14.9 | 28.4 | 1.9 | -20.6 | . | .
COc1ccccc1-c1noc(-c2ccncc2)n1 | -15.9 | -17.6 | -11.3 | -73.9 | -23.3 | -73.8 | . | .
CCOc1cc(CNC(C)(C)CO)cc(Br)c1OCc1ccc(Cl)cc1Cl | 14.3 | 23.8 | 96.0* | -21.7 | 13.9 | -12.0 | 49.5* | 36.9*
COc1ccccc1C/C(N)=N/OC(=O)c1ccc2c(c1)OCO2 | 1.9 | 3.3 | 78.2* | -10.4 | -1.6 | -32.3 | 41.4* | 70.0*
COc1cccc(CNC(=O)N[C@@H](C)C(=O)O)c1 | 4.9 | 15.7 | 17.6 | 4.5 | 3.3 | -37.2 | . | .

Bioassay records from PubChem.
